Each structure is given as a SMILES string.

The target in this test is Shiga toxin 2 (Escherichia coli O157:H7) (UniProt P09385+P09386). Kind of test: E. coli 0.157:H7 Shiga Toxin SOP - stx2 screening assay. It counts as functional. Set-up: scale not given: direction of the effect not stated beside the values. The following applies: 30 µM.
On to `CC(C)Sc1nnc(CCNC(=O)OC(C)(C)C)o1`, for which the Percent Effect was -76.8%.

As to `COc1ccc(C(=O)N2CCCC(CNS(C)(=O)=O)C2)cc1F` (stereo not given), the Percent Effect was 22.9%.

With `O=C1CC2(CCN(CCO)CC2)CN1Cc1cc(F)cc(F)c1`, the Percent Effect was 11.4%.

As for `CC(C)c1nc(CN(C)C2CCN(CC(F)(F)F)C2)no1` (stereo not given), the Percent Effect is -4.21%.

For `Cc1ccc(N2CCCC(NCc3ccncc3)C2)nn1` (stereo not given), the Percent Effect is -14.5%.

With `COc1cccc(-n2nnc(C(=O)N3CCNC(=O)C3)c2C)c1`, the Percent Effect was -7.95%.

`C=C(C)CN(Cc1cccc(O)c1)C1CCC(O)CC1` (stereo not given): the Percent Effect came out at 18.1%.

On to `CCOCCCNC(=O)c1nn(CC)cc1Cl`, for which the Percent Effect is -47.7%.

Take `Cc1nc(C)c(CC(=O)N2C[C@H]3CC[C@@H]2CN(C(=O)N(C)C)C3)c(=O)[nH]1`: the Percent Effect was -13.6%.

As to `COc1cccc(C(=O)NCCCN2CCc3ccccc3C2)c1OC`, the Percent Effect is -9.33%.

On to `O=C(Nc1cccc(Cl)c1)c1nn(C2CCS(=O)(=O)C2)c2c1CCCC2` (stereo not given), for which the Percent Effect was 5.07%.

With `CN(CCCc1ccccc1)Cc1nc2c(cnn2C)c(=O)[nH]1`, the Percent Effect worked out at 28.4%.

On to `COc1cccc2c1OCC(CNC(=O)CSc1nc(N)n[nH]1)C2` (stereo not given), for which the Percent Effect worked out at 6.55%.

Turning to `COCCNC(=O)CN1CCN(c2nc(C)cs2)C(C)C1` (stereo not given), the Percent Effect was -15.9%.

As for `Cc1ccc2cc(CNCCCO)c(=O)[nH]c2c1`, the Percent Effect is -9.65%.

In the case of `Cc1ncccc1OC1(C(=O)NCCNc2ccccc2)CCNCC1`, the Percent Effect stood at 6.67%.

In the case of `O=C(Nc1cccc(CNCc2cccs2)c1)C1CCCC1`, the Percent Effect amounted to 13%.

In the case of `c1ccc(-c2noc(CNC3CCc4ncnn4C3)n2)nc1` (stereo not given), the Percent Effect was determined as 16.9%.

Consider `COc1ccc(F)cc1C(C)NC(=O)Nc1nnc(C)s1` (stereo not given), for which the Percent Effect was 15.6%.

`OCCC1CN(C2CCC2)CCN1C1CCCC1` (stereo not given): the Percent Effect came to 7.89%.

Regarding `CC(C)C(C(=O)N1CCC(N(C)c2cccnn2)CC1)n1cncn1` (stereo not given), the Percent Effect is 11.4%.

As to `COc1cccc(N2CCN(CCC(=O)NC3CCCC3)CC2)c1`, the Percent Effect was -41.4%.

On to `O=C(COCC1CC1)N1CCCC(n2cncn2)C1` (stereo not given), for which the Percent Effect turned out to be 18.2%.

For the compound `Cn1cc(CN2CCCN(C(=O)c3cc[nH]n3)CC2)cn1`, the Percent Effect is -19.9%.

Regarding `O=C(c1ccc(NC2CC2)nc1)N1CCCC(n2cccn2)C1` (stereo not given), the Percent Effect was 14.7%.

For `O=C(c1ccc[nH]1)N1CCn2cc(CN3CCCC3)nc2C1`, the Percent Effect was 0.78%.

Take `Cc1nn(C)c(Cl)c1CNCc1cccnc1N1CCOCC1`: the Percent Effect came to 4.19%.

As to `CC(C)c1noc(CCC(=O)NC(C)c2nnc3n2CCCCC3)n1` (stereo not given), the Percent Effect was -13.7%.

As to `c1coc(CN2C[C@H](OCC3CCOCC3)[C@H]3COC[C@H]32)c1`, the Percent Effect was determined as 12.6%.

As to `CN(c1ccc(F)c(F)c1)S(=O)(=O)c1cc(C(=O)O)cs1`, the Percent Effect amounted to 20.8%.

Regarding `COCCn1cc(C(=O)N2CCCC2c2cccc(F)c2)ccc1=O` (stereo not given), the Percent Effect is -4.86%.

`CC1CCN(C(=O)c2ccn(COc3ccc(F)cc3)n2)CC1`: the Percent Effect was -44.1%.

Consider `CC(=O)N1CCCC1c1cccc(Cc2ccccc2F)n1` (stereo not given), for which the Percent Effect came out at 4.04%.

As to `CN(C)C(=O)CCC(=O)NCc1cccnc1-n1cnc2ccccc21`, the Percent Effect is -4.51%.

Regarding `CCN(Cc1cccc2c1OCO2)C(=O)NC1CC1`, the Percent Effect was -11%.

As for `Cc1cccc(-c2ccc(C(=O)NCCN(C)C3CC3)c(=O)[nH]2)c1`, the Percent Effect came out at 19.3%.

For `c1ccc(Cn2cccn2)c(CNCC2CNc3ccnn3C2)c1` (stereo not given), the Percent Effect was -40.7%.

Take `O=C(NCc1nncn1-c1ccccc1)C1CC(=O)N(CC2CC2)C1` (stereo not given): the Percent Effect was determined as 23.5%.

Regarding `Cc1cc(C)c2cc(CNCc3ccccc3)c3nn(C)c(=O)n3c2c1`, the Percent Effect is -0.711%.

Take `CC(C)c1cc(N2CCC(N)CC2)n2nccc2n1`: the Percent Effect came to 19.8%.

The record behind these values is ChEMBL document CHEMBL3988442, “University of Dundee, Small-Polar-MMV Screening Library” (2021).
